In the library only some 3.3% were active in any assay of this set; here they are far more common.
VACV Venus inh = inhibitors of vaccinia virus (Venus reporter); Vaccinia virus Venus reporter expression, fluorescence; Potency, µM (highest dose often 36.5 µM), usual class: inhibitors; hit rate 0.46% among 330,000; AID 720580; calls by dose curve; tested in A549 cells; note: nearly all actives have a fitted effect of over 30% in size
VACV mCherry inh = vaccinia inhibition (mCherry reporter) | Vaccinia virus mCherry reporter infection, fluorescence | Potency, µM (titrated, usually from 36.5 µM), usual class: inhibitors | hit rate 0.63% among 310,000 | AID 720579; calls by dose curve; tested in A549 cells; note: nearly all actives have a fitted effect of over 35% in size
HCV inhibitor = HCV inhibition. AID 651820. Potency, µM (doses to about 41.8 µM), hits mostly inhibitors. Huh7.5.1 HCVcc-Cre infection, luciferase reporter, 44 h. hit rate 3.4% among 340,000; active = well fitted inhibition curve with a large enough effect; inconclusive = small, poorly fitted or top-dose-only effect, or another doubt; inactive = no such curve, though single readings can be large or run the other way
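Luciferase read-out (15 sec integration) after a 15 min room-temperature substrate step quantifies HCVcc-Cre infection. Cells, 1,000 per well, had compound added 4 h post-plating, then virus at ~0.5 moi, and were cultured 44 h.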
Of the large screens only hits and unclear results are named; the others gave an inactive call; ! = a repeat was not active.

CC(C)c1cccc(NC(=O)COC(=O)c2ccccc2OCc2cccc(Br)c2)c1	none (no result: HCV inhibitor)
O=C(O)CN(CC(=O)O)CC1=CC2C(=CC1=O)Oc1cc(O)c(CN(CC(=O)O)CC(=O)O)cc1C21OC(=O)c2ccccc21 (stereo not given)	none (no result: HCV inhibitor)
CCc1nc(N)nc(N)c1-c1ccc(Cl)c(N=[N+]=[N-])c1	VACV Venus inh 5.6µM, VACV mCherry inh inconclusive, HCV inhibitor inconclusive
C[C@H](CO)N1C[C@H](C)[C@H](CN(C)C(=O)c2cc(-c3ccccc3)on2)OCc2cnnn2CCCC1=O	none (no result: HCV inhibitor)
CC(=O)c1sc(NC(=O)CS(=O)(=O)c2ccc(F)cc2)nc1C	none
Cc1nn(Cc2cccc(F)c2)c(C)c1NC(=O)c1ccc(COc2ccccc2Cl)cc1	VACV Venus inh 13µM, VACV mCherry inh 11µM, HCV inhibitor 10µM
Cc1cc(C)c(S(=O)(=O)NCC(=O)NCc2ccccn2)c(C)c1	none
Cc1ccc(Cl)cc1N1CCN(S(=O)(=O)c2c(C)[nH]c(C)c2C(=O)N2CCCCC2)CC1	none (no result: VACV Venus inh, VACV mCherry inh)
CC1CCCN(S(=O)(=O)c2cc(C(=O)NCCc3ccc(S(N)(=O)=O)cc3)ccc2Cl)C1 (stereo not given)	HCV inhibitor 7.9µM (no result: VACV Venus inh, VACV mCherry inh)
COC(=O)CCC(C)C1CCC2C3CC[C@H]4CC(O)CC[C@@]4(C)C3CC(O)[C@]12C (stereo not given in full)	VACV Venus inh 10µM, VACV mCherry inh inconclusive (no result: HCV inhibitor)
CCCN(CCC)CCCNC(=O)C1CCCN(Cc2nc(-c3ccc(Cl)cc3)oc2C)C1 (stereo not given)	VACV mCherry inh inconclusive (no result: HCV inhibitor)
CC[C@H](C)[C@H](NC(=O)OCc1ccccc1)C(=O)OCC(=O)N1CCN(c2ccc(OC)cc2)CC1	HCV inhibitor 13µM (no result: VACV Venus inh, VACV mCherry inh)
CCCc1nc(SCc2ccccn2)c2c(=O)n(C)c(=O)n(C)c2n1	HCV inhibitor 10µM
Cc1ccc(/C=C/C(=O)OCC(=O)NC(=O)NCc2ccco2)cc1	none (no result: VACV Venus inh, VACV mCherry inh)
CN(CCc1ccccc1)C(=O)c1ccc(NC(=O)Cc2ccc(NC(=O)C3CCCN(C(=O)CCc4ccccc4)C3)cc2)cc1 (stereo not given)	VACV Venus inh inconclusive, VACV mCherry inh inconclusive, HCV inhibitor 0.56µM
CCOC(=O)c1c(NC(=O)CN2C(=O)NC(C)(c3ccc(Cl)cc3)C2=O)sc(C(=O)NC)c1C (stereo not given)	VACV Venus inh inconclusive, HCV inhibitor 14µM
O=C(CSc1nnc2ccc3ccccc3n12)Nc1ccccc1Cl	none (no result: HCV inhibitor)
Nc1[nH]c(=O)nc2nnsc12	none (no result: HCV inhibitor)
CCN(CC)c1ccc(NC(=O)CN(C)S(=O)(=O)c2cccc3nsnc23)c(C)c1	none (no result: HCV inhibitor)
COc1ccc(/C=C/c2ccc3ccccc3n2)c(OC)c1	none (no result: HCV inhibitor)
CNC(=O)c1cc2c(-c3ccccc3)nn(C)c2s1	none
CC[N+]1=C(C)C(C)(C)c2cc(C)ccc21	HCV inhibitor 13µM
CCOC(=O)C1CCCN(C(=O)C2CCN(c3nnc(C)c4c(C)n(-c5ccccc5)nc34)CC2)C1 (stereo not given)	none (no result: HCV inhibitor)
COc1ccc([C@H]2C[C@H](O)[C@@H](n3cc(-c4ccc(F)cc4)nn3)CN2Cc2cccs2)cc1	VACV Venus inh 10µM, VACV mCherry inh 10µM (no result: HCV inhibitor)
CCC(=O)Nc1nc(C)c(-c2csc(Nc3ccccn3)n2)s1	VACV mCherry inh inconclusive, HCV inhibitor 11µM
COc1cc(C)c(CN2CCC(Cc3ccccc3)CC2)cc1C	HCV inhibitor 12.6µM (no result: VACV Venus inh, VACV mCherry inh)
O=C(NCCc1nc2ccccc2n1CCOc1cccc2ccccc12)C1CCCCC1	none (no result: HCV inhibitor)
CC1(C)CC[C@]2(C(=O)O[C@@H]3OC(CO)[C@@H](O)[C@H](O)[C@H]3O)CC[C@]3(C)C(=CCC4[C@@]5(C)CC[C@H](O[C@@H]6OC(C(=O)O)[C@@H](O)[C@H](O)[C@H]6O)C(C)(C)C5CC[C@]43C)[C@@H]2C1 (stereo not given in full)	VACV Venus inh inconclusive
COc1cc(C(=O)Nc2cccc3ncccc23)cc(OC)c1OC	HCV inhibitor inconclusive (no result: VACV mCherry inh)
COc1ccccc1NC(=O)c1ccc(-c2ccccc2[N+](=O)[O-])o1	HCV inhibitor 11.2µM
CCN=c1scc(-c2ccc(F)cc2)n1/N=C/c1ccccn1	none
CN(Cc1ccc(Cl)s1)C(=O)CN1C(=O)N(C)C2(CCCCC2)C1=O	none
Cn1c(=O)c2c(SCc3cccnc3)nc(CC(C)(C)C)nc2n(C)c1=O	none
CSc1nc(N)nc2c1ncn2C1OC(CO)C(O)C1O (stereo not given)	none
CCN(c1ccccc1)S(=O)(=O)c1ccc(C(=O)Nc2cccc(C)n2)cc1	HCV inhibitor 11µM (no result: VACV Venus inh, VACV mCherry inh)
Cc1ccc(C2=Nc3ccccc3N(CC(=O)NCc3ccccc3Cl)C(=O)C2)cc1C	none (no result: HCV inhibitor)
O=C(Nc1ccc(Cl)c(Cl)c1)Nc1nnc(-c2ccncc2)s1	HCV inhibitor 8.91µM
Cc1nn(-c2ccccc2)c(C)c1CC(=O)NCC1Cc2cc(F)cc(-c3cccnc3)c2O1 (stereo not given)	none (no result: HCV inhibitor)
COc1ccc(NS(=O)(=O)c2ccc(C)c(C(=O)N3CCN(Cc4cc(OC)ccc4OC)CC3)c2)cc1	HCV inhibitor inconclusive
Nc1ncnc2nc(SCc3ccc(Cl)cc3Cl)[nH]c12	VACV Venus inh inconclusive, VACV mCherry inh inconclusive
Cc1ccc(CN(Cc2cccn2-c2nnc(N3CCCC3=O)s2)C(=O)Nc2cc(C)cc(C)c2)cc1	none (no result: HCV inhibitor)
COc1cc(OC)cc(-c2c(-c3cccs3)c3cc(-c4ccc5cc[nH]c5c4)ccc3n2C)c1	VACV mCherry inh inconclusive, HCV inhibitor 4.47µM
Cc1cc2ccccc2nc1SCC(=O)N1CCCC1	HCV inhibitor 1µM (no result: VACV Venus inh, VACV mCherry inh)
C[C@@H]1O[C@@H](O[C@H]2C[C@@H](O)[C@]3(CO)[C@@H]4C(CC[C@]3(O)C2)[C@@]2(O)CC[C@H](C3=CC(=O)OC3)[C@@]2(C)C[C@H]4O)[C@H](O)[C@H](O)[C@H]1O (stereo not given in full)	none (no result: HCV inhibitor)
CSc1nc(NC(C)C)nc(NC(C)C)n1	none
COc1cc2c(c3oc(-c4ccccc4)cc(=O)c13)C=CC(C)(C)O2	HCV inhibitor 1µM
CN(Cc1ccccc1)C(=O)c1cccc(NC(=O)Cc2ccc(NC(=O)C3CCN(C(=O)C4CCC4)CC3)cc2)c1	HCV inhibitor 14µM
CC(C)CNC(=O)c1cc([N+](=O)[O-])ccc1N1CCOCC1	none
COc1ccc(CNc2cccc3[nH]c(C(F)(F)F)nc23)cc1	VACV mCherry inh inconclusive, HCV inhibitor 3.16µM
COc1cc(NC(=O)c2cc(-c3cccs3)on2)cc(OC)c1OC	VACV mCherry inh inconclusive, HCV inhibitor inconclusive
COc1cc2nc(NC3CCN(C)CC3)nc(N3CCCN(C)CC3)c2cc1OC	none (no result: HCV inhibitor)
COc1ccc(OC)c2c(C)ccnc12	none (no result: HCV inhibitor)
Cc1nc2c(-c3ccccc3)c(C)nn2c(C)c1CCC(=O)NCc1cccc(Cl)c1	none (no result: HCV inhibitor)
COc1ccccc1N(Cc1ccccc1)S(=O)(=O)c1cccc(C(=O)Nc2cccc(C)n2)c1	HCV inhibitor 10µM (no result: VACV Venus inh, VACV mCherry inh)
NS(=O)(=O)c1ccc(CCNC(=O)c2ccccc2-c2ccccc2)cc1	none
COc1ccc(-c2c(C)nn3c(N)c(-c4ccccc4)cnc23)cc1OC	HCV inhibitor 13µM (no result: VACV Venus inh, VACV mCherry inh)
FC(F)(F)c1nc2ccccc2n2c(-c3ccc(Cl)cc3Cl)nnc12	none (no result: VACV mCherry inh)
COc1ccccc1OCCSc1nc2ccccc2n1CC(=O)O	none (no result: HCV inhibitor)
CN(CCc1ccccc1)C(=O)c1ccc(NC(=O)Cc2ccc(NC(=O)C3CCCN(C(=O)C4CCC4)C3)cc2)cc1 (stereo not given)	VACV Venus inh inconclusive, VACV mCherry inh 10µM, HCV inhibitor inconclusive
Cc1cccc(S(=O)(=O)c2cn(Cc3ccc(F)cc3)c3cc(N4CCOCC4)c(F)cc3c2=O)c1	none (no result: HCV inhibitor)
CCC(=O)N/C(=N/c1nc(C)cc(C)n1)Nc1ccccc1	none
O=[N+]([O-])c1cnccc1Nc1ccc(Cl)cc1	none
O=C1NC(Cc2ccc(O)cc2)c2nc3cc(F)ccc3c(=O)n2-c2cc(Cl)ccc21 (stereo not given)	none (no result: VACV Venus inh, VACV mCherry inh)
COC(=O)C1=C(c2ccc(-c3ccccc3)c(F)c2)C[C@@H]2CC[C@H]1N2C(=O)NCCOc1ccccc1Cl	VACV Venus inh inconclusive, VACV mCherry inh inconclusive, HCV inhibitor 14.1µM
COc1cccc(CNc2nc(Cl)nc3nc[nH]c23)c1	none (no result: HCV inhibitor)
Cc1ccccc1C(=O)c1cccn1CC(=O)NCCCN1CCCCC1	none
COc1ccc(C(=O)NCCn2cc(SCC(=O)Nc3cccc(C)c3)c3ccccc32)cc1	none (no result: HCV inhibitor)
COCCN(CCOC)C(=O)c1ccc(CSc2nc3ccccc3s2)cc1	HCV inhibitor inconclusive
CCc1ccc(Nc2n[n+](-c3ccccc3)c(-c3cccc(C)c3)s2)cc1	HCV inhibitor 32µM
COC(=O)[C@@H]1CCCN1Cc1ccc2c(c1)CN(Cc1cccn1-c1ccccn1)CCO2	none (no result: HCV inhibitor)
Cc1ccccc1/C=N/NC(=O)Cc1ccc(Cl)cc1	none
CCC1=C/C(=C/c2sc3ccccc3[n+]2CC)CC(C)(C)C1	HCV inhibitor inconclusive

Bioassay records deposited in PubChem by National Center for Advancing Translational Sciences (NCATS).
